Screens: PubChem BioAssay, NMMLSC
RGS8-Gao – modulates binding of RGS8 to human Galphao; P09471; multiplexed bead flow cytometry; actives lie on both sides; response (percent of control binding), % at 10 µM; hit rate 0.34% among 220,000; AID 1423; in the data active = response below about 60% or above about 140%; inactive = in between;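 also: Galphao activated as the GDP aluminium fluoride complex binding bead-coupled RGS8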
Target sequence (P09471 whole entry, looked up): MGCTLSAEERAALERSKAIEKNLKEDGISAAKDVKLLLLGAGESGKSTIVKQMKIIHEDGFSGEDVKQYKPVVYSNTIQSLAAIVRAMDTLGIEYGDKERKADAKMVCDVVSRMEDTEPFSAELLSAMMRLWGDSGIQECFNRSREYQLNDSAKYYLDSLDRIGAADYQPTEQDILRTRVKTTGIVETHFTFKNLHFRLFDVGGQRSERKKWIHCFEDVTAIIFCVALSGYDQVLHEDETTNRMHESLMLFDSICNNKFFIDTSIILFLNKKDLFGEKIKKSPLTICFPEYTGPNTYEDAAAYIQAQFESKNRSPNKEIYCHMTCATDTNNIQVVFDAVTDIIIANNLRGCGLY
GSH bead fluor – GSH bead compound fluorescence profile; GSH beads flow cytometry, compound fluorescence 488/530 nm; active compounds read high; fluorescence (KMESF) at 10 µM; hit rate 0.25% among 190,000; in the data active = fluorescence above about 89;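 also: glutathione beads carrying GST-tagged Bcl family fusion proteins plus one bare bead set; values are compound well signal with DMSO vehicle wells as background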
Avidin bead fluor – avidin bead compound fluorescence profile | Avidin beads, compound fluorescence 488/530 nm, flow cytometry; active compounds read high | fluorescence (KMESF) at 10 µM | hit rate 0.38% among 220,000 | AID 1775; in the data active = fluorescence above about 47
RGS16-Gao – modulates binding between human RGS16 and Galphao; bead-based flow cytometry RGS16-Galphao binding, fluorescence; actives lie on both sides; O15492+P09471; binding response (% of control), % at 10 µM; hit rate 0.38% among 220,000;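 also: Galphao activated by GDP with aluminum fluoride before binding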
RGS7-Gao reg – human RGS7-Galphao interaction regulation | AID 1439 | P09471 | Multiplexed bead flow cytometry, RGS7-Galphao binding; actives lie on both sides | hit rate 0.35% among 220,000 | binding response (% of control), % at 10 µM; in the data active = binding response below about 49% or above about 150%; inconclusive = no clear call, values can overlap the other calls; inactive = in between;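 also: fluorescent Galphao held in activated GDP-AlF4 state binding bead-coupled RGS7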
RGS4-Gao reg – modulates binding of RGS4 to human Galphao | P09471 | Multiplexed bead flow cytometry; actives lie on both sides | binding response (% of control), % at 10 µM | hit rate 0.33% among 220,000; in the data active = binding response below about 49% or above about 150%; inactive = in between;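 also: fluorescent Galphao activated with aluminum fluoride binding bead-coupled RGS4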
RGS4-Gao HTS – modulates binding between human RGS4 and Galphao. shares compounds with RGS16-Gao. multiplexed bead flow cytometry, RGS–Galpha-o binding. RGS4–Galpha-o binding response, % at 10 µM. hit rate 99% among 1,600. AID 1504;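 also: fluorescently labeled Galpha-o bound to GDP with aluminium fluoride binding biotinylated RGS beads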
Target sequence (P09471 whole entry, looked up): as above
Target sequence (P49798 whole entry, looked up): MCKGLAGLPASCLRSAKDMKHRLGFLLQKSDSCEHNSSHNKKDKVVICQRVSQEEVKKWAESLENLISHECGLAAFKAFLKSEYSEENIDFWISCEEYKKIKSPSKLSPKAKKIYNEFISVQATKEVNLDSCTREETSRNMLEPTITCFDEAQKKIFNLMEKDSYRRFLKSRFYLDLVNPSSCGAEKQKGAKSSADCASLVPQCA
Biotin-avidin – biotin-avidin bead binding disruption counter-screen; shares compounds with RGS16-Gao; 1,700 tested, under 10 active; AID 1783; inhibition, % at 10 µM; streptavidin beads, fluorescein-biotin binding, flow cytometry;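 active = inhibition above 50%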;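 also: median green fluorescence of gated singlet beads compared with DMSO control wells; 0% = DMSO wells and 100% = complete loss of bead fluorescence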
RGS8-Gao single – confirmation of regulators of human RGS8-Galphao interaction; hit rate 3% among 1,700; bead-based flow cytometry RGS8-Galphao binding, fluorescence; actives lie on both sides; shares compounds with RGS16-Gao; AID 1836; binding response (% of control), % at 10 µM; in the data active = binding response below about 72% or above about 130%; inactive = in between;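 also: Galphao activated as GDP AlF4 complex before binding bead RGS8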
RGS7-Gao single – confirmation of regulators of human RGS7-Galphao interaction; response (percent of control binding), % at 10 µM; hit rate 7.8% among 1,700; shares compounds with RGS16-Gao; bead-based flow cytometry RGS7-Galphao binding; actives lie on both sides; AID 1837; in the data active = response below about 75% or above about 130%; inactive = in between;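 also: fluorescent Galphao activated with GDP and aluminum fluoride binding bead-coupled RGS7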
RGS16-Gao conf – RGS16-Galphao interaction regulation, single point confirmation; shares compounds with RGS16-Gao; bead-based flow cytometry, RGS16-Galphao binding; actives lie on both sides; response (% of control binding), % at 10 µM; hit rate 4% among 1,700; in the data active = response below about 74% or above about 130%; inactive = in between;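 also: Galphao activated as the GDP aluminium fluoride complex binding bead-coupled RGS16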
RGS4-Gao confirm – confirmation of regulators of human RGS4-Galphao interaction. shares compounds with RGS16-Gao. RGS4-Galphao binding, multiplexed bead flow cytometry; actives lie on both sides. AID 1840. hit rate 4% among 1,700. binding response (% of control), % at 10 µM; in the data active = binding response below about 74% or above about 130%; inactive = in between
RGS19-Gao conf – RGS19-Galphao interaction regulation, single point confirmation | response (percent of control binding), % at 10 µM | shares compounds with RGS16-Gao | hit rate 5% among 1,700 | bead-based flow cytometry RGS19-Galphao binding; actives lie on both sides | AID 1841; in the data active = response below about 50% or above about 160%; inactive = in between;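 also: 100% = no compound control and 0% = blank background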
The depositor's hits bear a star; u = inconclusive; x = no result shown; [ ] = remark or other dose. Hits are enriched below; roughly 1.2% of the tested compounds scored in any of these assays. Unless noted, no rule for the calls is given here.

SMILES	RGS8-Gao	GSH bead fluor	Avidin bead fluor	RGS16-Gao	RGS7-Gao reg	RGS4-Gao reg	RGS4-Gao HTS	Biotin-avidin	RGS8-Gao single	RGS7-Gao single	RGS16-Gao conf	RGS4-Gao confirm	RGS19-Gao conf
Cc1cc(NC(=O)CSc2nc(-c3ccccc3)cs2)no1	x	40	x	x	x	x	x	-0.6	98.1	99.5	96.8	98.9	117.5
CCOC(=O)c1c(NC(=O)CN2C(=O)NC(C)(c3ccc(Cl)cc3)C2=O)sc(C(=O)NC)c1C (configuration not stated)	107.6	19	2	115.2	106.1	104.6	x	x	x	x	x	x	x
COC(=O)c1nn(-c2ccc(OC)cc2)c(=O)c2c(N)sc(C)c12	96.0	15	2	90.3	105.8	100.7	x	x	x	x	x	x	x
COc1ccc(CNC(=O)CN(CC2CCCO2)C(=O)CNS(=O)(=O)c2ccccc2)cc1 (configuration not stated)	85.8	4	171*	121.7	208.6*[activator]	128.6	128.6*	1.6	102.2	99.8	100.3	101.2	85.6
CCOC(=O)c1ccc(NC2OC(=O)c3ccccc32)cc1 (configuration not stated)	x	17	x	x	x	x	x	1.7	103.8	109.1	105.8	102.9	106.9
COCC(=O)N(Cc1cc2ccc(C)cc2[nH]c1=O)c1ccc(OC)cc1	77.9	7	8	-28.2*	87.1	86.4	86.4*	-0.4	103.7	100.1	102.3	99.5	102.8
Cc1ccc2[nH]c3c(c2c1)CC/C(=C/c1ccccc1)C3=O	96.5	13	194*	129.4	214.3*[activator]	113.3	113.3*	3.9	94.2	94.1	92.5	96.8	96.8
COc1ccc(N(CC(=O)Nc2ccc(F)c(Cl)c2)S(=O)(=O)c2c(C)noc2C)cc1	100.5	10	11	102.4	100.0	97.6	x	x	x	x	x	x	x
S=c1[nH]nc(-c2ccc(Cl)cc2)n1/N=C/C=C/c1ccco1	96.1	x	7	97.0	u	99.1	x	x	x	x	x	x	x
CCOc1ccc(C(C(=O)NC2CCCC2)N(CCCO)C(=O)c2ccc(-c3ccccc3)[nH]2)cc1 (configuration not stated)	100.6	8	18	117.3	92.2	94.2	x	x	x	x	x	x	x
CCOC(=O)Cc1csc(NC(=O)NC2(C(F)(F)F)Oc3cc(Cl)c(Cl)cc3O2)n1	98.0	35	12	97.0	97.1	96.9	x	x	x	x	x	x	x
CCCCN(CCCC)S(=O)(=O)c1ccc(NC(=O)c2ccc([N+](=O)[O-])cc2Cl)cc1	134.2	10	15	304.1*[activator]	116.0	113.4	113.4*	-2.1	105.3	101.4	101.2	100.0	100.4
CCn1cc(CCC(=O)O)c(C)n1	145.5*[activator]	15	24	158.2	143.1	141.6	141.6*	-0.8	100.5	101.3	100.8	101.0	103.8
CCc1cc2c(=O)[nH]c(COC)nc2s1	99.0	10	4	100.5	98.4	101.5	x	x	x	x	x	x	x
Cc1ccc(S(=O)(=O)NC(=O)Nc2ncc3c(n2)CC(c2ccco2)CC3=O)cc1 (configuration not stated)	62.9	8	2	13.9*	77.0	78.6	78.6*	0.2	101.9	106.6	102.4	102.8	92.8
COc1ccccc1Nc1nc(N)nc(CN2CCC(C)CC2)n1	96.8	17	6	96.1	97.5	96.5	x	x	x	x	x	x	x
O=C1NC(=O)/C(=C\c2ccc(OCc3cccc(C(=O)O)c3)c(Cl)c2)N1	96.7	15	7	96.3	93.3	97.4	x	x	x	x	x	x	x
CCOC(=O)Cc1csc(NC(=O)c2csc3c2CCCC3)n1	14.3*	25	3	3.8	19.3*	28.9*	x	-1.6	92.8	91.2	88.5	91.8	88.0
CC(C)OC(=O)c1c(NC(=O)Cn2cnc([N+](=O)[O-])n2)sc2c1CCCC2	x	18	x	x	x	x	x	-0.3	97.8	106.3	96.4	97.2	106.0
CCN(CC)c1nc(N)nc(N(c2ccccc2)c2ccccc2)n1	98.9	21	73*	103.3	154.7*[activator]	105.2	105.2*	-0.3	97.1	62.7*	88.7	72.6*	73.9
CC(C)CC(=O)Nc1cccc(C(C)O)c1 (configuration not stated)	89.8	9	173*	151.2	203.1*[activator]	114.5	114.5*	1.9	101.8	106.1	99.3	101.6	136.7
CC(=O)Nc1ccc(Cc2nc3c([nH]2)c(=O)n(C)c(=O)n3C)cc1	20.4*	x	-1	1.1*	u	-0.7*	x	0.9	99.0	99.2	101.4	98.5	103.4
Cc1ccc(CN2CCN(/N=C/c3cccnc3)CC2)cc1	125.2	12	6	260.5*[activator]	110.1	110.4	110.4*	2.8	99.5	100.4	98.7	97.9	84.6
Cc1[nH]n(-c2ccccc2)c(=S)c1C=Nc1cccc([N+](=O)[O-])c1	68.6	9	7	19.0*	106.8	94.9	94.9*	-0.2	54.3*	83.9	5.9*	86.3	9.1*
COc1ccc(S(=O)(=O)N(C)c2c(C)n(C)n(-c3ccccc3)c2=O)cc1OC	100.3	25	107*	104.7	203.1*[activator]	119.2	119.2*	2.6	92.0	66.8*	74.1*	71.3*	49.6*
CC(=O)/C(=N/Nc1ccccc1Cl)Sc1nnc(C(O)c2ccccc2)n1-c1ccccc1 (configuration not stated)	99.8	15	9	90.0	98.1	98.7	x	x	x	x	x	x	x
COc1cc(CCC(=O)O)on1	20.3*	x	-1	-8.1*	u	-10.4*	x	-1.4	97.9	80.7	94.2	89.8	80.4
Cc1ccc(NC(=O)c2cccc3c2-c2ccccc2C3=O)cc1C	99.7	21	15	98.3	102.3	101.2	x	x	x	x	x	x	x
